# From PubChem BioAssay (NCATS)
# Inconclusive results are not listed. Unmarked numbers belong to inactive results. Calls come from the whole dose curve; as a rule, active = well fitted inhibition curve with a large enough effect; inconclusive = small, poorly fitted or top-dose-only effect; inactive = flat fitted curve, though single readings scatter.
# Target: Calcium and integrin-binding protein 1 (Homo sapiens) (UniProt Q99828)
# Experiment: Primary qHTS for Identification of Calcium Integrin Binding Protein 1 (CIB1) Competitor (AID 1508620);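 note: GST tagged CIB1 binding a fluorescein labelled alphaIIb integrin peptide tracer; top concentration of the series differs between compounds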
# Conditions: CIB1-GST / FITC-alphaIIb peptide fluorescence polarization; series mostly up to 57.7 µM; activity change, negative = inhibition: at the top concentration
# Procedure, shortened: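 CIB1-GST (1 uM final) and compound incubated 15 min at room temperature before adding FITC-alphaIIb peptide tracer (100 nM final). Competition for binding read by fluorescence polarization (ex 480, em 540) after another 15 min at room temperature.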
# % is set by controls: 0 for no effect and ±100 for the full control effect.
# Sequence of Calcium and integrin-binding protein 1 (Homo sapiens) (Q99828 whole entry, looked up): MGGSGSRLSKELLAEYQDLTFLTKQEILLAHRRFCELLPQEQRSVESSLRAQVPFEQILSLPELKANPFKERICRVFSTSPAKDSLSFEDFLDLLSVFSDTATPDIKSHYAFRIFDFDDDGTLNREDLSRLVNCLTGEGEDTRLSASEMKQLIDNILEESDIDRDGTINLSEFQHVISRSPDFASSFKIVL
row,SMILES,"activity change, negative = inhibition"
1,CC1(C)CC[C@]2(C(=O)O)CC[C@]3(C)C(=CCC4[C@@]5(C)CC[C@H](O)C(C)(C)C5CC[C@]43C)C2C1 (some centres undefined),2.66%
2,CC(=O)OCC1=CCC2C(C)(C)CCCC2(C)C12CCC(C)(CC(=O)O)O2 (centres undefined),-1.92%
3,CC(O)C(O)/C=C/C=C/C(=O)O[C@@H]1C=C(C(=O)O)[C@](O)(CO)[C@@]2(C)CCCC(C)(C)[C@H]12 (some centres undefined),3.64%
4,C=C(COC(=O)CC(C)C)C1Cc2cc(C(C)=O)ccc2O1 (centres undefined),-5.95% [at 114 µM]
5,C=C(C)[C@@H]1CC[C@]2(C)CC[C@]3(C)C(CCC4[C@@]5(C)CC[C@H](O)C(C)(C)C5CC[C@]43C)C12 (some centres undefined),2.93%
6,CC1=C(CC/C(C)=C/C(=O)O)[C@@]2(C)CCCC(C)(C)C2CC1=O (some centres undefined),5.11%
7,C[C@@H]1CCC2C(C)(C)[C@H](O)[C@H](O)C[C@]2(C)[C@@]12Cc1c(O)cc3c(c1O2)CN(CCCC(=O)O)C3=O (some centres undefined),2.85%
8,CC1(C)CC[C@]2(C(=O)O[C@@H]3O[C@H](CO)[C@@H](O)[C@H](O)[C@H]3O)CC[C@]3(C)C(=CCC4[C@@]5(C)CC[C@H](O[C@@H]6O[C@H](C(=O)O)[C@@H](O)[C@H](O)[C@H]6OC6OC(CO)C(O)C(O)C6O)C(C)(C)C5CC[C@]43C)[C@@H]2C1 (some centres undefined),-5.69% [at 30.2 µM]
9,CC(C)=CCC[C@@](C)(O)[C@H]1CC[C@]2(C)[C@@H]1[C@H](O)CC1[C@@]3(C)CC[C@H](O[C@@H]4O[C@H](CO)[C@@H](O)[C@H](O)[C@H]4O[C@@H]4O[C@H](CO)[C@@H](O)[C@H](O)[C@H]4O)C(C)(C)[C@@H]3CC[C@]12C (some centres undefined),0.844% [at 30.2 µM]
10,COc1cc(/C=C/C(=O)O[C@H]2C[C@@H]3C(C(=O)O)=CO[C@@H](O[C@@H]4O[C@H](CO)[C@@H](O)[C@H](O)[C@H]4O)[C@@H]3[C@H]2C)ccc1O,4.89%
11,CC1CC=C2C1CC1(O)C(=O)CC2(C)C1(C)CO (centres undefined),3.76% [at 114 µM]
12,C[C@H]1/C=C/C=C/C=C/C=C/C=C/[C@@H](O)[C@H](C(=O)O)[C@H](O)C[C@H](O)CCC[C@H](O)C[C@H](O)C[C@H](O)[C@@H](C)C(=O)O[C@@H]1C,-1.53% [at 30.2 µM]
13,C=C(C)C1CCC2(C(=O)OC3OC(COC4OC(CO)C(O)C(O)C4O)C(OC4OC(C)C(O)C(O)C4O)C(O)C3O)CCC3(C(=O)O)C(CCC4C5(C)CCC(=O)C(C)(C)C5CCC43C)C12 (centres undefined),0.482% [at 30.2 µM]
14,CC1(C)CCC[C@@]2(C)[C@H]1[C@H](O)C=C(CO)[C@]2(O)CO,1.63% [at 114 µM]
15,CCC(C)C(=O)OC[C@H]1O[C@H](O[C@H]2O[C@H](CO)[C@@H](O)[C@H](O)[C@H]2O)[C@H](O)[C@@H](O)[C@@H]1O (some centres undefined),5.47%
16,Cc1c(C)c(NCC(=O)N(C)C2CCN(Cc3ccc(C(N)=O)cc3)CC2)c(C)c(C)c1N,3.54% [at 114 µM]
17,C=C1C(OC(C)=O)[C@@]23CCC4[C@](C)(C(=O)O)CCC[C@@]4(C)[C@]2(O)CC[C@H]1C3 (some centres undefined),4.41%
18,COc1ccc(C2(O)c3ccccc3NC(=O)C2OC)cc1 (centres undefined),-5.43% [at 114 µM]
19,C[C@@H]1[C@H]2[C@H](O[C@@H]3O[C@H](CO)[C@@H](O)[C@H](O)[C@H]3O)OC=C(C(=O)O)[C@H]2C[C@@H]1OC(=O)/C=C/c1ccc(O)cc1,-3.17%
20,CC1CCC2(C)CCC3(C)C(=CCC4C5(C)CCC(O)C(C)(C(=O)O)C5CCC43C)C2C1C (centres undefined),-1.69%

row,SMILES,"activity change, negative = inhibition"
1,O=C(/C=C/c1ccc(O)cc1)OC[C@@]1(O)C=C[C@@H]2C(C(=O)O)=CO[C@@H](O[C@@H]3O[C@H](CO)[C@@H](O)[C@H](O)[C@H]3O)[C@@H]21,-6.61%
2,CCc1cc(CC[C@]2(C3CCCC3)CC(O)=C(Cc3nc4nc(C)cc(C)n4n3)C(=O)O2)cc(CC)n1,-3.33% [at 114 µM]
3,COCc1c(O)c(C(=O)O)c(C)c2c1OC(=O)c1c(C)cc(O)c(CO)c1O2,-11.4%
4,O=C(O)CC/C=C\C[C@H]1CO[C@@H](c2ccccc2Cl)O[C@H]1c1ccccc1O,-3.67% [at 114 µM]
5,CC1OC(OC2C(OC3C(O[C@H]4CC[C@@]5(C)C(CC[C@]6(C)C5CC=C5C7CC(C)(C)CC(O)[C@]7(C)CC[C@]56C)C4(C)C)OC(C(=O)O)C(O)C3O)OCC(O)C2O)C(O)C(O)C1O (some centres undefined),-1.1% [at 30.2 µM]
6,COC(=O)CCC1(C)C(C(C)(C)O)C(O)CC2(C)Oc3c(C)c4c(c(OC)c3CC21)C(=O)OC4 (centres undefined),3.04%
7,C[C@@H]1O[C@@H](O[C@H]2[C@@H]3C=CO[C@@H](O[C@@H]4O[C@H](CO)[C@@H](O)[C@H](O)[C@H]4O)[C@@H]3[C@@]3(CO)O[C@@H]23)[C@H](OC(=O)/C=C/c2ccc(O)cc2)[C@H](O)[C@H]1O,0.242% [at 30.2 µM]
8,C=CC(C)(CC/C=C(\C)C(=O)OC[C@H]1O[C@@H](OC(C)(C=C)CC/C=C(\C)C(=O)O[C@H]2[C@H](O)[C@@H](O)[C@H](OC(C)(C=C)CC/C=C(\C)C(=O)O)O[C@@H]2CO)[C@H](O)[C@@H](O)[C@@H]1O)O[C@@H]1O[C@H](CO)[C@@H](O)[C@H](O)[C@H]1O (some centres undefined),-0.612% [at 30.2 µM]
9,CC(C)/C=C1/NC(=O)C(C(C)C)n2c1nc1c(O)cccc1c2=O (centres undefined),4.16%
10,COc1ccc(C2C(C(=O)O)C(C(=O)O)C2c2ccc(OC)cc2O[C@@H]2O[C@H](CO)[C@@H](O)[C@H](O)[C@H]2O)c(O[C@@H]2O[C@H](CO)[C@@H](O)[C@H](O)[C@H]2O)c1 (some centres undefined),-1.94% [at 30.2 µM]
11,C=C1CC[C@@H]2[C@](C)(CO)[C@H](O[C@@H]3O[C@H](CO)[C@@H](O)[C@H](O)[C@H]3O)CC[C@@]2(C)[C@@H]1C/C=C1/C(=O)OC[C@H]1O,-1.89%
12,CC1(C)OC(=O)CC(O)C2(C)C1CC(=O)C1(C)C2C(O)CC2(C)C(c3ccoc3)OC(=O)C3OC321 (centres undefined),-5.48%
13,CC1=COC(OC2OC(CO)C(O)C(O)C2O)C2C(CO)CC(OC(=O)/C=C/c3ccc(O)cc3)C12 (centres undefined),5.33%
14,C/C(=C\CCC(C)CCO)C(=O)OC[C@H]1O[C@@H](O[C@@H]2OC=C(C(=O)O)[C@H]3CC[C@](C)(O)[C@@H]23)C(O)[C@@H](O)C1O (some centres undefined),-8.34%
15,C[C@@H]1CC[C@]2(C(=O)O[C@@H]3O[C@H](CO[C@@H]4O[C@H](CO)[C@@H](O)[C@H](O)[C@H]4O)[C@@H](O)[C@H](O)[C@H]3O)CC[C@]3(C)C(=CCC4[C@@]5(C)CC[C@H](O)[C@](C)(C(=O)O)C5CC[C@]43C)[C@@H]2[C@]1(C)O (some centres undefined),3.95% [at 30.2 µM]
16,C[C@@H]1C[C@@H](O)[C@@]2(CO)C(CO)=CCC[C@@H]2[C@@]12C[C@@H](c1ccoc1)OC2=O,-9.36%
17,COc1cc(/C=C/C(=O)OC[C@H]2O[C@@H](OC3CC(C)=C(C(=O)O)C(C)(C)C3)[C@H](O)[C@@H](O)[C@@H]2O)cc(OC)c1O (some centres undefined),1.28%
18,COc1cc(C(CO)CO[C@@H]2O[C@H](CO)[C@@H](O)[C@H](O)[C@H]2O)ccc1O (some centres undefined),-2.7%
19,C/C=C1/[C@H](O[C@@H]2O[C@H](CO)[C@@H](O)[C@H](O)[C@H]2O)OC=C(C(=O)OC)[C@H]1CC(=O)OCCc1ccc(O)c(O)c1,0.228%
